Assays:
[1] = target: High affinity nerve growth factor receptor (Homo sapiens) (UniProt P04629); settings: at 1 µM;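 also: each value is the mean percent inhibition of TRKA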
[2] = target: BDNF/NT-3 growth factors receptor (Homo sapiens) (UniProt Q16620); settings: at 0.1 µM
[3] = target: BDNF/NT-3 growth factors receptor (Homo sapiens) (UniProt Q16620); settings: at 1 µM
[4] = target: NT-3 growth factor receptor (Homo sapiens) (UniProt Q16288); settings: at 0.1 µM
[5] = target: NT-3 growth factor receptor (Homo sapiens) (UniProt Q16288); settings: at 1 µM
[6] = target: T1, Tyrosine-protein kinase TXK (Homo sapiens) (UniProt P42681); settings: at 0.1 µM
T1 sequence (whole entry): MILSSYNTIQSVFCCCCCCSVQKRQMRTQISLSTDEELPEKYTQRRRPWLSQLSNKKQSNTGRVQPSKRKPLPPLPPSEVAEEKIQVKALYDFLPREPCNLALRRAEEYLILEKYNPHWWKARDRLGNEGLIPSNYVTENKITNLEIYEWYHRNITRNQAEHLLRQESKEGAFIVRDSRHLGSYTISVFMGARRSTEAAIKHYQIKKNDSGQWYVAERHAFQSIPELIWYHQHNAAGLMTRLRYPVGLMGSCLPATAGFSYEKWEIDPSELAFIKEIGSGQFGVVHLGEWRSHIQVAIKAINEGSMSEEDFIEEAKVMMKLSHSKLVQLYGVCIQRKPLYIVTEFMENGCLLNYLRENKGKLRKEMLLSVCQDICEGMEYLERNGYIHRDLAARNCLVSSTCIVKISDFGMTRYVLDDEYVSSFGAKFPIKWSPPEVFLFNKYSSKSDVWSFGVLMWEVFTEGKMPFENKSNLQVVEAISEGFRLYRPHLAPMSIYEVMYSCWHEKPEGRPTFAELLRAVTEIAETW

[7] = target: T1, Tyrosine-protein kinase TXK (Homo sapiens); settings: at 1 µM
[8] = target: Non-receptor tyrosine-protein kinase TYK2 (Homo sapiens) (UniProt P29597); settings: at 0.1 µM;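 also: each value is a mean of the inhibition readings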
[9] = target: T2, Dual specificity protein kinase TTK (Homo sapiens) (UniProt P33981); settings: at 1 µM;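 also: reported figures are mean TTK inhibition at 1 µM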
T2 sequence (whole entry): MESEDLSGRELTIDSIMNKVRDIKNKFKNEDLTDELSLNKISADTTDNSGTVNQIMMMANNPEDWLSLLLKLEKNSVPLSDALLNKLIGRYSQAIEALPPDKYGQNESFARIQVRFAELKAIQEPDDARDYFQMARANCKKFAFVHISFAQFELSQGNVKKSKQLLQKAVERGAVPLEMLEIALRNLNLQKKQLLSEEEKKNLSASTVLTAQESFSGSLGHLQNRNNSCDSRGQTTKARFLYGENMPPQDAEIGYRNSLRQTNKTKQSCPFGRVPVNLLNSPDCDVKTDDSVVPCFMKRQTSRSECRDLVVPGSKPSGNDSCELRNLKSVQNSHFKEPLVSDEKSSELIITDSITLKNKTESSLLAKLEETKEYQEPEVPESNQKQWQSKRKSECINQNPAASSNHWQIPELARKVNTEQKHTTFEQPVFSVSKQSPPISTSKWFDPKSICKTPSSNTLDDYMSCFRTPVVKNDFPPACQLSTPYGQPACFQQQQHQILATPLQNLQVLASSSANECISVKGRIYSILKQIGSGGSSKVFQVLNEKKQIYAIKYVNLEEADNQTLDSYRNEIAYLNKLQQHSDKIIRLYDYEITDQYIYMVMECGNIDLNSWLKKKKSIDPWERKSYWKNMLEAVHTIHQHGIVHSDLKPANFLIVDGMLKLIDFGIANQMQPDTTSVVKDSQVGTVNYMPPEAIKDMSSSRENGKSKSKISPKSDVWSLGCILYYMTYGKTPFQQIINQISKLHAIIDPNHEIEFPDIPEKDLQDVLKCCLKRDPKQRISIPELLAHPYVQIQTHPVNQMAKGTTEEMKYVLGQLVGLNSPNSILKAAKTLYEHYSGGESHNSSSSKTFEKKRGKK

[10] = target: T3, Aurora kinase A (Homo sapiens) (UniProt O14965); settings: at 0.1 µM
T3 sequence (whole entry): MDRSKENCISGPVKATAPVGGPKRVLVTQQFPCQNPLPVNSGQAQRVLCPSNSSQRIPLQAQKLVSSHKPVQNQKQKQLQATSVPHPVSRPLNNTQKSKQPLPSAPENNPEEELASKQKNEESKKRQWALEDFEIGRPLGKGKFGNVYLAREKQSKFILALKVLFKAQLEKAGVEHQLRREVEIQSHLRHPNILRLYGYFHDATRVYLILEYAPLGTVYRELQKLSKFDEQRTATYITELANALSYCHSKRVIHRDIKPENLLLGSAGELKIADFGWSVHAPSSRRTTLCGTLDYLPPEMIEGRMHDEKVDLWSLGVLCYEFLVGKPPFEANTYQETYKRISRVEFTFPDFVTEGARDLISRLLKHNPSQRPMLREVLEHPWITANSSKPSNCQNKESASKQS

[11] = target: T3, Aurora kinase A (Homo sapiens); settings: at 1 µM
[12] = target: Aurora kinase B (Homo sapiens) (UniProt Q96GD4); settings: at 0.1 µM
[13] = target: Aurora kinase B (Homo sapiens) (UniProt Q96GD4); settings: at 1 µM
[14] = target: T4, Aurora kinase C (Homo sapiens) (UniProt Q9UQB9); settings: at 0.1 µM
T4 sequence (whole entry): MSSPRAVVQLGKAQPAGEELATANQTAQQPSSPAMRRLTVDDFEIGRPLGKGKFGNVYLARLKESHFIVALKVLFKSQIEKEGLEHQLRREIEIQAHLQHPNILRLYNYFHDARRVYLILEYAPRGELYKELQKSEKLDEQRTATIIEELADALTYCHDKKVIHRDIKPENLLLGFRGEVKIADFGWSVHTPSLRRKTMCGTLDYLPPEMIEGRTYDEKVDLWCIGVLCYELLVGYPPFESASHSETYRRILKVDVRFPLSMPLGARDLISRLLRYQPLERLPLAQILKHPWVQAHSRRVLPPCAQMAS

[15] = target: T4, Aurora kinase C (Homo sapiens); settings: at 1 µM
[16] = target: Serine/threonine-protein kinase 10 (Homo sapiens) (UniProt O94804); settings: at 0.1 µM
[17] = target: Serine/threonine-protein kinase 10 (Homo sapiens) (UniProt O94804); settings: at 1 µM
[18] = target: T5, Mitogen-activated protein kinase kinase kinase kinase 2 (Homo sapiens) (UniProt Q12851); settings: at 0.1 µM
T5 sequence (whole entry): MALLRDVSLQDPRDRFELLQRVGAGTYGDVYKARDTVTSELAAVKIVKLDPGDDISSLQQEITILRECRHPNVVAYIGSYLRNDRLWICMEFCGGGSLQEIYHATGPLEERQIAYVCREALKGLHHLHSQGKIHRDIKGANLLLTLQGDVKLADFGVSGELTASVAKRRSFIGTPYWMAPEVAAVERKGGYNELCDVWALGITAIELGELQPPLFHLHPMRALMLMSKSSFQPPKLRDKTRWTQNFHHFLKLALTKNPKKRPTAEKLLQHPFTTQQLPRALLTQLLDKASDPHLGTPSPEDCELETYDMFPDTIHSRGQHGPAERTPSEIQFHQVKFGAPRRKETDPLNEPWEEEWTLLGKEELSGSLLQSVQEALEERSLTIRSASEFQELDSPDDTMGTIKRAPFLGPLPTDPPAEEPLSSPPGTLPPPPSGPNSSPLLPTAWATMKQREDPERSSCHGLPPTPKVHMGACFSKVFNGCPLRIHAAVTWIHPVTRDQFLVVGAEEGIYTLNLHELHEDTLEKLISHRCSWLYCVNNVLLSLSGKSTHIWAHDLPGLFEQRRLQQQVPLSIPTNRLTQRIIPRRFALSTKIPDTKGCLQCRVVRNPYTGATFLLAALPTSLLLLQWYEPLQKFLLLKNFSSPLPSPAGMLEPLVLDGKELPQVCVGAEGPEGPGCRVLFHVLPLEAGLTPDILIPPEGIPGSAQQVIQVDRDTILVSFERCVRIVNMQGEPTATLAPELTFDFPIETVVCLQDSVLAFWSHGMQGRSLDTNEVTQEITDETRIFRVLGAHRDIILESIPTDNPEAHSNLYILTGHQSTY

[19] = target: T5, Mitogen-activated protein kinase kinase kinase kinase 2 (Homo sapiens); settings: at 1 µM
[20] = target: Mitogen-activated protein kinase kinase kinase kinase 4 (Homo sapiens) (UniProt O95819); settings: at 0.1 µM

Chain of BDNF/NT-3 growth factors receptor (Homo sapiens) (Q16620 32-822 limits assumed): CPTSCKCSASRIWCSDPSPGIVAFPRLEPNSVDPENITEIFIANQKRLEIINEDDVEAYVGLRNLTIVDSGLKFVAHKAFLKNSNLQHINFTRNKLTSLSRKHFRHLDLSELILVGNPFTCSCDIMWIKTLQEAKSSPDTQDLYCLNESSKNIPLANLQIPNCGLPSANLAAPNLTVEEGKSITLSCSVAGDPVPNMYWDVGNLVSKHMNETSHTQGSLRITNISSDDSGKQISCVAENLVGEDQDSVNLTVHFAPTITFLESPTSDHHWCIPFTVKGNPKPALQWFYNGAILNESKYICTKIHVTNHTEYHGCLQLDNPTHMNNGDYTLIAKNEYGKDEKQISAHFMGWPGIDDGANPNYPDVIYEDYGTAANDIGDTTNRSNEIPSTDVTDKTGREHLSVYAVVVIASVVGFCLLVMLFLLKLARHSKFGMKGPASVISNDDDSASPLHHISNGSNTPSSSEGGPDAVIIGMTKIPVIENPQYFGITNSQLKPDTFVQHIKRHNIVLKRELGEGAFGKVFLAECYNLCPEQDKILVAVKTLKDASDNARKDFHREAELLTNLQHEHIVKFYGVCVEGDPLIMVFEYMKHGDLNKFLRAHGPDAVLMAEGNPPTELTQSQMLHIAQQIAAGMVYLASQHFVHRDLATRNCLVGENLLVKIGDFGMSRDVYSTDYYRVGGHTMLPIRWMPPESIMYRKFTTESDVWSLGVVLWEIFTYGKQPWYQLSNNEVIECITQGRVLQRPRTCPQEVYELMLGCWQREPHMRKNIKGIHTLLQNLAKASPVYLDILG
Chain of Serine/threonine-protein kinase 10 (Homo sapiens) (O94804 whole entry, looked up): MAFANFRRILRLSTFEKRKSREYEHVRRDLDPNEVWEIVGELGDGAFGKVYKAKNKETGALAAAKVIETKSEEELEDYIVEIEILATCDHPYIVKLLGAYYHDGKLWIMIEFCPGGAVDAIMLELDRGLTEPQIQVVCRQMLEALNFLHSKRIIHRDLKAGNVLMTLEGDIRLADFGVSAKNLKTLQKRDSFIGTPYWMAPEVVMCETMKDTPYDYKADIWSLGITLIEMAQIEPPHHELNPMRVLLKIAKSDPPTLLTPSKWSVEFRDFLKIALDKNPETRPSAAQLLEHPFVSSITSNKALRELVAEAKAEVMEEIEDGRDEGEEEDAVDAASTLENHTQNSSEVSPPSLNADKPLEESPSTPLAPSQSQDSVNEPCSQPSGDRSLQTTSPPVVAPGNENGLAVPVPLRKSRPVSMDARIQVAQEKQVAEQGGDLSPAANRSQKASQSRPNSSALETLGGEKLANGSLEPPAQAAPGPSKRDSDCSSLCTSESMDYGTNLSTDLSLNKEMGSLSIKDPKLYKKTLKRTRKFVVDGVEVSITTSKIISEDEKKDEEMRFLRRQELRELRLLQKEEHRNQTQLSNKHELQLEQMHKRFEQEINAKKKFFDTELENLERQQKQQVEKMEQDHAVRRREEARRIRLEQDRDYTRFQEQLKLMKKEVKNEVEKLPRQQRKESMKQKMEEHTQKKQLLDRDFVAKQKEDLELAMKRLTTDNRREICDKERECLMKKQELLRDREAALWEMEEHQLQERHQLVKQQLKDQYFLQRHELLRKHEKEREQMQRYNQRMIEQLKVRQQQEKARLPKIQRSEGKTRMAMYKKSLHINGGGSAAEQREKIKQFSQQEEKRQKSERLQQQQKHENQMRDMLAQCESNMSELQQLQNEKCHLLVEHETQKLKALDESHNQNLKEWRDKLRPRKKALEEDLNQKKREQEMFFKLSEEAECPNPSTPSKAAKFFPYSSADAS
Chain of Non-receptor tyrosine-protein kinase TYK2 (Homo sapiens) (P29597 whole entry): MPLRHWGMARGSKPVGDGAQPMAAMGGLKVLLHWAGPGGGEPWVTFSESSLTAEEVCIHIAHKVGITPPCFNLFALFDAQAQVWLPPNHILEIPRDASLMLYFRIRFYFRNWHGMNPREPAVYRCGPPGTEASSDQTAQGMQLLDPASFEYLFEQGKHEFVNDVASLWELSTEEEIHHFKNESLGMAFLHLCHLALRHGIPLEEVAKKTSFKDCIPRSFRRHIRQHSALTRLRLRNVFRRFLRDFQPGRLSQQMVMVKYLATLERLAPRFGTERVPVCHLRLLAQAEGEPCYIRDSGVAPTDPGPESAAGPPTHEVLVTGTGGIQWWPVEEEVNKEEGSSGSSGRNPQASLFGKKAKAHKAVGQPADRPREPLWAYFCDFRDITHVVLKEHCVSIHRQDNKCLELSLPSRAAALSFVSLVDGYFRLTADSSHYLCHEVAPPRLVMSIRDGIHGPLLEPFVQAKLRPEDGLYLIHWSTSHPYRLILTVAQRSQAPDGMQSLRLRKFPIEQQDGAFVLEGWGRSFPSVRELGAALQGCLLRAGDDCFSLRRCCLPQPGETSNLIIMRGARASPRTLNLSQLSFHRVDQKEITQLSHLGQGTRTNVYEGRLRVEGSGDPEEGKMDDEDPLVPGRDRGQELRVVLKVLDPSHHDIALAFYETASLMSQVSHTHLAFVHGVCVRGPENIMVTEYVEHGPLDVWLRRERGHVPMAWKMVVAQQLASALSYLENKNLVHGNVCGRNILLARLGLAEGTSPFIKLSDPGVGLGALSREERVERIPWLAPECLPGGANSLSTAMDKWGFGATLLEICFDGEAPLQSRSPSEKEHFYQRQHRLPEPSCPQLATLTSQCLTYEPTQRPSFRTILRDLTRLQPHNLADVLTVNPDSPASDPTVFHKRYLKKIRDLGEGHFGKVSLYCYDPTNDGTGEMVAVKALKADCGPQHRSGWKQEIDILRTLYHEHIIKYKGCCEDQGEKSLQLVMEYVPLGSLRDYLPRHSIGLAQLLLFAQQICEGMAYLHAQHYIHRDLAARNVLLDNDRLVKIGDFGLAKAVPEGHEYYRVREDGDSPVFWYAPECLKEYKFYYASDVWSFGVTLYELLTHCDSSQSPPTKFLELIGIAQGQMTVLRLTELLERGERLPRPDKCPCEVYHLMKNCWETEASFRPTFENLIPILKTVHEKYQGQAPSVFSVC
Chain of NT-3 growth factor receptor (Homo sapiens) (Q16288 32-839 limits assumed): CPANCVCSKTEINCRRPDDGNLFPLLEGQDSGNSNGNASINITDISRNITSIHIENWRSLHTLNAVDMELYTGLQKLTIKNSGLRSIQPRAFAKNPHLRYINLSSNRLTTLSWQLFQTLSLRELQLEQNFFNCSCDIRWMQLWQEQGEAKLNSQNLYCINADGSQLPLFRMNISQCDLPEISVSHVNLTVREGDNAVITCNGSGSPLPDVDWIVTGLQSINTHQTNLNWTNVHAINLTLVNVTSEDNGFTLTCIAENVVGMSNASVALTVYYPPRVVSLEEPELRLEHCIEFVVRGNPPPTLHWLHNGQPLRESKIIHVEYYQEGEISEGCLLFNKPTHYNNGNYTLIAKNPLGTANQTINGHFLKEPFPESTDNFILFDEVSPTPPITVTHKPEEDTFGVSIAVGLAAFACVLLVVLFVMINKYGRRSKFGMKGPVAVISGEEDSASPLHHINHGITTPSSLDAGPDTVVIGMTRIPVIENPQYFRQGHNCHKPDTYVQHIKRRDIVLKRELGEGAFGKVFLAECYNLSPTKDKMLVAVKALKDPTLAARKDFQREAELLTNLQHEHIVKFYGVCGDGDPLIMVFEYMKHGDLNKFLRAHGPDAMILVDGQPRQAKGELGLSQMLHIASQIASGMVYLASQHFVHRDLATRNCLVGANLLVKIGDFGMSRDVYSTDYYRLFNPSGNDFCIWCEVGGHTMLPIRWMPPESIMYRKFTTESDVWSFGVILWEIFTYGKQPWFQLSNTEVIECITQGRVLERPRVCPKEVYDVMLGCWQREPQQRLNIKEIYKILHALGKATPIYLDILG
Chain of High affinity nerve growth factor receptor (Homo sapiens) (P04629 33-796 limits assumed): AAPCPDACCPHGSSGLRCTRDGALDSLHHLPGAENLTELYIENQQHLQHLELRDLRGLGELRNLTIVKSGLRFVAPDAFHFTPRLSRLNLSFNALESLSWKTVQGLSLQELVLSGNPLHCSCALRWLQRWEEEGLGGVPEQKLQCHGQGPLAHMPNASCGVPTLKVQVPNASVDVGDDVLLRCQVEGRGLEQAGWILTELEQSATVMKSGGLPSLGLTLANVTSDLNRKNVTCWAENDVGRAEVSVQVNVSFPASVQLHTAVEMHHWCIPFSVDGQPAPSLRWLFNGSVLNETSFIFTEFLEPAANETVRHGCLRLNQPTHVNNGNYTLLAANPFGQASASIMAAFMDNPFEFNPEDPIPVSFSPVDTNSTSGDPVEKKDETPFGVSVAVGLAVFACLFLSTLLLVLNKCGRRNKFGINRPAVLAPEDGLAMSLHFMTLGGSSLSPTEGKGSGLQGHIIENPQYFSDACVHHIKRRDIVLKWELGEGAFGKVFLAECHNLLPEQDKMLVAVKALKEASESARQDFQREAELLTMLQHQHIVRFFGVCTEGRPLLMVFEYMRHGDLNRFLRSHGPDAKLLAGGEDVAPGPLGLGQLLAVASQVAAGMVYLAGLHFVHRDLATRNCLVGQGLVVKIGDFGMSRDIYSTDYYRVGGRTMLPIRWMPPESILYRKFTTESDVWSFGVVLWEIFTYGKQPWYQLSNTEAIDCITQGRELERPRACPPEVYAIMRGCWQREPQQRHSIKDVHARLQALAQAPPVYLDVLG
Chain of Aurora kinase B (Homo sapiens) (Q96GD4 whole entry): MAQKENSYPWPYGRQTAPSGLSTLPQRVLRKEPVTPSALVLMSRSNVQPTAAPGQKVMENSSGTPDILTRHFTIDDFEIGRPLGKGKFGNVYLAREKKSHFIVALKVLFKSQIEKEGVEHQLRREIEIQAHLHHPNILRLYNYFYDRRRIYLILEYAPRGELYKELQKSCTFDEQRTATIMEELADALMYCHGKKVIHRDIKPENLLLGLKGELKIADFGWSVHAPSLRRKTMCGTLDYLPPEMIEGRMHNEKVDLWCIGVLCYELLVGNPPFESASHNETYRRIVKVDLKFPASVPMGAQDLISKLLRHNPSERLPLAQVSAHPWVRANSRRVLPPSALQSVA

Row | Compound | inhibition [1] [%] | inhibition [2] [%] | inhibition [3] [%] | inhibition [4] [%] | inhibition [5] [%] | inhibition [6] [%] | inhibition [7] [%] | inhibition [8] [%] | inhibition [9] [%] | inhibition [10] [%] | inhibition [11] [%] | inhibition [12] [%] | inhibition [13] [%] | inhibition [14] [%] | inhibition [15] [%] | inhibition [16] [%] | inhibition [17] [%] | inhibition [18] [%] | inhibition [19] [%] | inhibition [20] [%]
1 | CNC(=O)c1cc(-c2ccc(F)cc2)cc(-c2ccc(S(=O)(=O)N3CCCC3)cc2)c1N | 2.94 | 2.22 | 2.48 | 2.53 | 2.33 | 2.21 | 2.22 | -3.89 | 3.8 | 0.79 | 0.86 | 2.91 | 3.09 | -0.67 | 1.97 | 2.49 | 4.92 | 1 | 0.67 | 3.33
2 | CCOc1ccc2c(-c3ccnc(Nc4cccc(C(F)(F)F)c4)n3)cnn2n1 | 0.26 | 0.03 | 2.11 | 0.07 | 3.18 | -0.13 | 3.47 | -0.74 | 4.11 | 1.41 | 7.68 | 6.17 | 9.87 | 2.6 | 12.5 | 4.81 | 12.9 | 0.42 | 6.12 | 0.65
3 | FC(F)(F)c1cccc(-c2nn3ncccc3c2-c2ccnc(Nc3ccc4c(c3)OCCO4)n2)c1 | 3.48 | 1.94 | 3.39 | 0.62 | 3.72 | 3.11 | 9 | -2.27 | 14.6 | 2.64 | 24.7 | 4.28 | 12.4 | 1.81 | 19.9 | 3.84 | 19.8 | 1.35 | 12.2 | 7.12
4 | COc1cc2c(cc1Nc1nc(Nc3ccsc3C(N)=O)c3cc[nH]c3n1)N(C(=O)CN(C)C)CCC2(C)C | 13.6 | 3.72 | 11.4 | 4.08 | 11.6 | 2.02 | 4.22 | -4.11 | 49.6 | 3.59 | 13.2 | 6.17 | 11.7 | 4.7 | 13.7 | 6.3 | 17.3 | 4.1 | 22.6 | 12.1
5 | Fc1ccc(-c2nn3ccccc3c2-c2ccncc2)cc1 | 0.45 | 0.38 | 0.3 | -0.15 | -0.76 | 2.39 | 7.59 | 0.8 | 2.44 | 1.94 | 8.81 | -1.03 | 4.77 | 0.61 | 2.01 | 2.07 | 1.79 | 2.33 | 7.42 | 5.52
6 | Nc1ncc(-c2cccc(S(N)(=O)=O)c2)c2scc(-c3ccc(F)c(Cl)c3)c12 | 2.2 | 2.61 | 3.28 | 1.75 | 1.1 | 82 | 91.6 | -1.25 | 14.3 | 3.16 | 5.8 | 2.25 | 14.7 | 4.24 | 24.6 | 8.9 | 24.7 | 6.47 | 31.4 | 78.5
7 | CCNC(=O)O[C@H]1CN[C@H](C#Cc2cc3ncnc(Nc4ccc(OCc5cccc(F)c5)c(Cl)c4)c3s2)C1 | 3.06 | 3.01 | 1.6 | 2.47 | 1.74 | 3.06 | 3.99 | -3.3 | 10.4 | 1.24 | 9.61 | 0.34 | 8.23 | 1.85 | 12 | 3.53 | 9.99 | 0.18 | 2.21 | 4.18
8 | CC(=O)Nc1cccc(C#Cc2cncnc2Nc2ccc(OCc3cccc(F)c3)c(Cl)c2)c1 | -0.49 | 0.63 | 0.88 | -1.1 | 1.69 | 5.05 | 8.59 | 1.05 | 7.9 | 2.48 | 8.44 | 1.68 | 5.28 | 2.09 | 15.3 | 2.85 | 4.01 | 0.88 | 1.54 | 2.7
9 | O=S(=O)(CCNCc1ccc(-c2ccc3ncnc(Nc4ccc(OCc5cccc(F)c5)c(Cl)c4)c3c2)o1)c1ccccc1 | 1.84 | 3.5 | 5.72 | 3.32 | 5.45 | -1.02 | 5.43 | -1.8 | 9.69 | 6.02 | 6.24 | 5.41 | 11.8 | 2.93 | 10.2 | 9.92 | 17.5 | 2.04 | 5.59 | 4.02
10 | CCn1cc(-c2ccnc3[nH]ccc23)c(-c2cccc(NC(=O)Nc3ccc(OCc4ccccc4)cc3)c2)n1 | -2.6 | -2.42 | -0.53 | -0.62 | 8.83 | -1.03 | 1.79 | 0.94 | 3.41 | 2.05 | 7.41 | 2.62 | 14.1 | 0.13 | 19.5 | 2.56 | 7.07 | 0.73 | 10.4 | 1.57
11 | COc1ccc2[nH]c3c4[nH]c5ccc(OC)cc5c4c4c(c3c2c1)C(=O)NC4=O | 16.6 | 7.79 | 33.9 | 8.83 | 41.5 | 2.51 | 14.6 | -2.11 | 34.6 | 7.28 | 68.8 | 20.7 | 66.9 | 12.4 | 86.8 | 9.72 | 40.2 | 2.06 | 12.1 | 84.6
12 | N#Cc1c(NC(=O)CN2CCOCC2)sc2c1CCCC2 | 0.84 | 2.29 | 4.03 | 2.17 | 2.8 | 2.2 | 3.56 | -1.25 | 12.8 | 2.73 | 8.53 | 4.66 | 10.7 | 2.31 | -1.84 | 5.94 | 6.99 | 1.71 | 2.67 | 10.5
13 | Cc1cccc(Nc2ncc(-c3ccccc3)o2)c1 | 6.23 | 3.27 | 11.7 | 1.16 | 12.2 | 7.08 | 5.35 | 1.38 | 6.17 | 2.74 | 7.93 | 3.4 | 7.88 | 0.68 | 11.2 | 3.16 | 7.96 | 1.52 | 4.15 | 2.79

From ChEMBL document CHEMBL1961873, “Compounds: GSK PKIS; Assays: Nanosyn kinase panel” (2012)
